Of roughly 7,900 targets only a part is listed; those with a hit were picked by preference. About 0.6% of all pairs of compound and target were hits. A number with no mark means an inactive call.
Experiments:
Test in all cases: log2 fold change, soluble protein after heating vs DMSO (PISA); higher = thermal stabilisation; K562 cells, 10 uM, 30 min; active = over 0.2 and 3.5 SD of the protein, either way, in both replicates (recomputed)
IRAK-1-4 Inhibitor I = compound: C1COCCN1CCN2C3=CC=CC=C3N=C2NC(=O)C4=CC(=CC=C4)[N+](=O)[O-] [IRAK-1-4 Inhibitor I]
Summary of the method: (§1)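 K562 cells at 2×10^6 cells/mL were exposed to 10 μM compound for 30 min, then aliquots were heated for 3 min across 48°C-58°C, pooled, and extracted in PBS containing 0.5% NP-40 at 4°C. The supernatant after 21,000xg for 90 min was taken as soluble protein and measured by TMTpro 16plex LC-MS/MS with channel sums equalised. Thermal stability is reported relative to control samples, with values from duplicates. Fold changes are given on a log2 scale.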

ibrutinib = compound: C=CC(=O)N1CCC[C@@H](n2nc(-c3ccc(Oc4ccccc4)cc3)c3c(N)ncnc32)C1 [ibrutinib]
Summary of the method: as §1

[1] = compound: CC(=O)c1cnc2ccc(-c3cc(Cl)c(O)c(Cl)c3)nc2c1N[C@H]1CC[C@H](CN(C)C)CC1
Summary of the method: as §1

ralimetinib = compound: CC(C)(C)Cn1c(N)nc2ccc(-c3[nH]c(C(C)(C)C)nc3-c3ccc(F)cc3)nc21 [ralimetinib]
Summary of the method: as §1

[2] = compound: CC(C)(O)CC(=O)NCCn1ccc2ncnc(Nc3ccc(Oc4cccc(C(F)(F)F)c4)c(Cl)c3)c21
Summary of the method: as §1

[3] = compound: CC(C)C1=C2N=C(C=C(N2N=C1)NCC3=CC=CC=C3)NCCCCCCN
Summary of the method: as §1

[4] = compound: CC(C)C[C@@H](C=O)NC(=O)[C@H](CC(C)C)NC(=O)[C@H](CC(C)C)NC(=O)OCc1ccccc1
Summary of the method: as §1

pinometostat = compound: CC(C)N(C[C@H]1O[C@@H](n2cnc3c(N)ncnc32)[C@H](O)[C@@H]1O)[C@H]1C[C@@H](CCc2nc3cc(C(C)(C)C)ccc3[nH]2)C1 [pinometostat]
Summary of the method: as §1

[5] = compound: CC1=C(C(CC(=O)N1)C2=CC=C(C=C2)C(F)(F)F)C(=O)NC3=C(C=C4C(=C3)C=NN4)F
Summary of the method: as §1

[6] = compound: CC1=C(C2=C(C=C1)C(=O)C3=CC=CC=C3N2CCCN)C
Summary of the method: as §1

[7] = compound: CC1=C(C=C(C=C1)NC(=O)C2=CC(=CC=C2)C(C)(C)C#N)NC3=CC4=C(C=C3)N=CN(C4=O)C
Summary of the method: as §1

[8] = compound: CC1=C(C=C(C=C1)NC(=O)C2=CC(=CC=C2)N(C)C)NC(=O)C3=CC=C(C=C3)O
Summary of the method: as §1

[9] = compound: CC1=CC=C(C=C1)SC2=C3C=C(SC3=CN=C2)C(=O)N
Summary of the method: as §1

[10] = compound: CC1=NC(=CC=C1)C2=C(N=C(N2)C(C)(C)C)C3=CC4=NC=CN=C4C=C3
Summary of the method: as §1

Nexturastat A = compound: CCCCN(Cc1ccc(C(=O)NO)cc1)C(=O)Nc1ccccc1 [Nexturastat A]
Summary of the method: as §1

vemurafenib = compound: CCCS(=O)(=O)Nc1ccc(F)c(C(=O)c2c[nH]c3ncc(-c4ccc(Cl)cc4)cc23)c1F [vemurafenib]
Summary of the method: as §1

[11] = compound: CCCS(=O)(=O)Nc1ccc(F)c(C(=O)c2c[nH]c3ncc(Cl)cc23)c1F
Summary of the method: as §1

[12] = compound: CCCc1cc(C)[nH]c(=O)c1CNC(=O)c1cc(-c2ccnc(N3CCN(C)CC3)c2)cc2c1cnn2C(C)C
Summary of the method: as §1

givinostat = compound: CCN(CC)Cc1ccc2cc(COC(=O)Nc3ccc(C(=O)NO)cc3)ccc2c1 [givinostat]
Summary of the method: as §1

barasertib = compound: CCN(CCCOc1ccc2c(Nc3cc(CC(=O)Nc4cccc(F)c4)[nH]n3)ncnc2c1)CCOP(=O)(O)O [barasertib]
Summary of the method: as §1

Sequence of UniProt Q96BW9 (Q96BW9 whole entry, looked up): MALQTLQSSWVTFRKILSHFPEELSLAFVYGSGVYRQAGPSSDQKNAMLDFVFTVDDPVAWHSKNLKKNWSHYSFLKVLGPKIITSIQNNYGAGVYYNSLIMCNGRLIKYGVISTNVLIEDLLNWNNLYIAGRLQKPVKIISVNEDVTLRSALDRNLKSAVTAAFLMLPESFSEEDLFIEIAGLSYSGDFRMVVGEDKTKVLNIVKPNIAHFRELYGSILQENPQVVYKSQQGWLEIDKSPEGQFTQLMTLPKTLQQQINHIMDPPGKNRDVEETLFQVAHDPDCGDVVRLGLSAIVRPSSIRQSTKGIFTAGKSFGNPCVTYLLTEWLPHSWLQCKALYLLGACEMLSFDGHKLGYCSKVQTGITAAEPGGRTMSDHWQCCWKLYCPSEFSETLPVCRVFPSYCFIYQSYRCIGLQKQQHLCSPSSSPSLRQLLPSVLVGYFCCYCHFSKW
Sequence of UniProt Q8NEW0 (Q8NEW0 whole entry, looked up): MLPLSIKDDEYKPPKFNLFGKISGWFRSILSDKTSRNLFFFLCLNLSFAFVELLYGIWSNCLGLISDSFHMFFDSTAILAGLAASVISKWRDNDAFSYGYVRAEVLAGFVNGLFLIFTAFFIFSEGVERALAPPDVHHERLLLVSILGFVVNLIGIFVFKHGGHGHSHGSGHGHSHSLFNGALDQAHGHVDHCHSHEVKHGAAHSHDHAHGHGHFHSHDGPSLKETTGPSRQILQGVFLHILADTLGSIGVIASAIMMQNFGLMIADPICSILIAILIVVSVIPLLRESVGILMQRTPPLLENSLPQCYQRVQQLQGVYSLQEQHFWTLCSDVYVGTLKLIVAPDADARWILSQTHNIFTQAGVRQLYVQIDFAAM
Sequence of UniProt P51571 (P51571 whole entry, looked up): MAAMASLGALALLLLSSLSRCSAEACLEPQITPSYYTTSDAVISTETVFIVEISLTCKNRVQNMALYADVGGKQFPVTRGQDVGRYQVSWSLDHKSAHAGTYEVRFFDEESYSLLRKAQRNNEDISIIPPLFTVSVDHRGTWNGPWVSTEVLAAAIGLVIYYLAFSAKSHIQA
Sequence of UniProt Q66K14 (Q66K14 whole entry, looked up): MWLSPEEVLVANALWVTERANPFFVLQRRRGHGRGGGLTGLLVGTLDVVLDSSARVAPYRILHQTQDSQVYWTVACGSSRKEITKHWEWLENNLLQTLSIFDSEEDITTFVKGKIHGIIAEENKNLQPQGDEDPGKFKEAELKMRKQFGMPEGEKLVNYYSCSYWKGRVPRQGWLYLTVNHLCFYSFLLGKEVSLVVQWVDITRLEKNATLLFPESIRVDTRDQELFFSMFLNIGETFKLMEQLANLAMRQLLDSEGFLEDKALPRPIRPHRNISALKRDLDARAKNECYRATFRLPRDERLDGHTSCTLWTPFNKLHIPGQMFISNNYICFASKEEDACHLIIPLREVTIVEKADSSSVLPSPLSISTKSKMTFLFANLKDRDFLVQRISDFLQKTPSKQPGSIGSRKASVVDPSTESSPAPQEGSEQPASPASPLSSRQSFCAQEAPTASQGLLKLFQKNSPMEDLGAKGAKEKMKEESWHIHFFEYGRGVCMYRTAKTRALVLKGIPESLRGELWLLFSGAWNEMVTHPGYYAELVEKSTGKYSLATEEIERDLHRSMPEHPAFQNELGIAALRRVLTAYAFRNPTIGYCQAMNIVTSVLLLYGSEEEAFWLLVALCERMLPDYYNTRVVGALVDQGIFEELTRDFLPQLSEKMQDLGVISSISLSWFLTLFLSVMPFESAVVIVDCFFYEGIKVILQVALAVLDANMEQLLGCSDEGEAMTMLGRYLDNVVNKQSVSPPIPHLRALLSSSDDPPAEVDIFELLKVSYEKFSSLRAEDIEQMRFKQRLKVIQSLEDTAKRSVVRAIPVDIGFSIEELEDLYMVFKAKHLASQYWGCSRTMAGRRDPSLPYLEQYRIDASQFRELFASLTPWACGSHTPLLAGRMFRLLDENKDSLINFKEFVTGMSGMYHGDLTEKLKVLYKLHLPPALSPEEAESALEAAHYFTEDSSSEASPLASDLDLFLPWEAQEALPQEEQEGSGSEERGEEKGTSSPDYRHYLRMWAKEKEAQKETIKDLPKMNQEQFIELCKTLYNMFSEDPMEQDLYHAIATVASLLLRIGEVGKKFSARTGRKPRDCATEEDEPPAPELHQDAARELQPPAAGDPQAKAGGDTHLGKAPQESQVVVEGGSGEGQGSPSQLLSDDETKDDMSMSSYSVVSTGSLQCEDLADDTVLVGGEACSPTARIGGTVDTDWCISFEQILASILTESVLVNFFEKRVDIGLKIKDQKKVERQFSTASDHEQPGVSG
Sequence of UniProt Q9NZD8 (Q9NZD8 whole entry, looked up): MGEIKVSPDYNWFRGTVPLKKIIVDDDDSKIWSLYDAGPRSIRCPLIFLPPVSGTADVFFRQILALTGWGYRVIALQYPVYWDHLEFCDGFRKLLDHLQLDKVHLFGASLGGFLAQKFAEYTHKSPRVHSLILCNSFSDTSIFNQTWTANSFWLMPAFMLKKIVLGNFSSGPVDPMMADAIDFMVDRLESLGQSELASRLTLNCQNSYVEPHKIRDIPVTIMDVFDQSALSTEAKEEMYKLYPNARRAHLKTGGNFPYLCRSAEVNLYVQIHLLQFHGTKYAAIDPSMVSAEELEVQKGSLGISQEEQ
Sequence of UniProt P53597 (P53597 whole entry, looked up): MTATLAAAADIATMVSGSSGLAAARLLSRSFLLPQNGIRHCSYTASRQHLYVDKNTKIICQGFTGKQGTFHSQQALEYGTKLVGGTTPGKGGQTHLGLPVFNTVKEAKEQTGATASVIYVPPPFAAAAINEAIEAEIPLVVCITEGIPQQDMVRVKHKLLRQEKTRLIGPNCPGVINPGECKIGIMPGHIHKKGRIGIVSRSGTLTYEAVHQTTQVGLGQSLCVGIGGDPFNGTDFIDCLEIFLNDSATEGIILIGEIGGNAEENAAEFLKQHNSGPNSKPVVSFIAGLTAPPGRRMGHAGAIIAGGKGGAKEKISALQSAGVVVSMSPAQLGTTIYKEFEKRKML
Sequence of UniProt P15907 (P15907 whole entry, looked up): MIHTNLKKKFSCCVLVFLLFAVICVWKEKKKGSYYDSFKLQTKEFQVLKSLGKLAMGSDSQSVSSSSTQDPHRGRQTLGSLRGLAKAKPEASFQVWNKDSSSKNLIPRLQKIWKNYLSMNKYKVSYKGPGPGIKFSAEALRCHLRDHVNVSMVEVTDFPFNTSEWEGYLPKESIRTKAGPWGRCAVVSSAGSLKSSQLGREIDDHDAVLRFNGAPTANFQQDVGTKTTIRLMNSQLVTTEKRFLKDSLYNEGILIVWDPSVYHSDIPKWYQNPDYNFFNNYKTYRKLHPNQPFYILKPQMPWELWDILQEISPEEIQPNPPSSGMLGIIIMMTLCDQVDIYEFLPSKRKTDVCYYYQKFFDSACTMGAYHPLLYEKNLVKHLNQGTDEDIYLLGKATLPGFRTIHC
Sequence of UniProt O95149 (O95149 whole entry, looked up): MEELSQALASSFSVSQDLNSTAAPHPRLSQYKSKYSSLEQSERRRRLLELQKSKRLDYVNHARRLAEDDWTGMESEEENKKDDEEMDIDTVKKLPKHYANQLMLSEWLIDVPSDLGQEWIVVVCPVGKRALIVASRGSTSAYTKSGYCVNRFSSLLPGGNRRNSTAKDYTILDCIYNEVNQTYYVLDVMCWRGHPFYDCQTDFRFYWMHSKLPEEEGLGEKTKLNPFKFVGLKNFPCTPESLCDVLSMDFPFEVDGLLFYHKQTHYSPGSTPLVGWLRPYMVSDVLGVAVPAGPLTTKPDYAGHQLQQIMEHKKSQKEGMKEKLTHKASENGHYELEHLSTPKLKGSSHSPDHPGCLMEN
Sequence of UniProt Q01085 (Q01085 whole entry, looked up): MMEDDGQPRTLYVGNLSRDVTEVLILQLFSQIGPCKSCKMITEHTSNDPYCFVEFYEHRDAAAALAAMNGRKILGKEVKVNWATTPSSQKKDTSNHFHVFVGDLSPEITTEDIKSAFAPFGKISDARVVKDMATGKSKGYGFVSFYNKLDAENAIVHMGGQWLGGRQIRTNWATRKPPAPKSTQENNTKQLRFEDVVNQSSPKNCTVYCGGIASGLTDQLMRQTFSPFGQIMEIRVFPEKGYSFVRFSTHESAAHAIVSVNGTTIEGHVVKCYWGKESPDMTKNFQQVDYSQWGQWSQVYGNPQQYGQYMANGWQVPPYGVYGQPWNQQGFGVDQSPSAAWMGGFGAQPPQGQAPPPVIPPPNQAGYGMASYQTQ
Sequence of UniProt O00193 (O00193 whole entry, looked up): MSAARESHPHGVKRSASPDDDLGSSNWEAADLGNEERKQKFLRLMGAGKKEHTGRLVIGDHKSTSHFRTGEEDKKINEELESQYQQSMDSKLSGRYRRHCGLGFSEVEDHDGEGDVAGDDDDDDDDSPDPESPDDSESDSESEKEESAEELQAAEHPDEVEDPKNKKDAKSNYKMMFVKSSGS
Sequence of UniProt Q15833 (Q15833 whole entry, looked up): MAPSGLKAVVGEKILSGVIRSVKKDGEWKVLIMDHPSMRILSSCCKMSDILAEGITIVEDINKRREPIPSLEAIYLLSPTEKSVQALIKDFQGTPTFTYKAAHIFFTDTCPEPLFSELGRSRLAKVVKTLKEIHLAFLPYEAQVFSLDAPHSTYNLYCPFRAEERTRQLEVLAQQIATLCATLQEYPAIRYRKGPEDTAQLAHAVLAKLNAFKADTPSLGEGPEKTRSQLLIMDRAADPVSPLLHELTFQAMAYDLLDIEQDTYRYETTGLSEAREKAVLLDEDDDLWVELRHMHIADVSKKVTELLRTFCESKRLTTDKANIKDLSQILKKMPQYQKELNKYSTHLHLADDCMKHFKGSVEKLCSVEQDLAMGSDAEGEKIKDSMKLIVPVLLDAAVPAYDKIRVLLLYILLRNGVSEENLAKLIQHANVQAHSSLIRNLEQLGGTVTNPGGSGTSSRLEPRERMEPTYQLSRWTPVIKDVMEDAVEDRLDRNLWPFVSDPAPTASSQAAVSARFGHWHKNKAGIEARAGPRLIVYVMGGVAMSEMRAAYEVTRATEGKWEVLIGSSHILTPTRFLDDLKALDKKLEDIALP

Row | Target | log2 fold change (IRAK-1-4 Inhibitor I) | log2 fold change (ibrutinib) | log2 fold change [1] | log2 fold change (ralimetinib) | log2 fold change [2] | log2 fold change [3] | log2 fold change [4] | log2 fold change (pinometostat) | log2 fold change [5] | log2 fold change [6] | log2 fold change [7] | log2 fold change [8] | log2 fold change [9] | log2 fold change [10] | log2 fold change (Nexturastat A) | log2 fold change (vemurafenib) | log2 fold change [11] | log2 fold change [12] | log2 fold change (givinostat) | log2 fold change (barasertib)
1 | TEX264 (UniProt Q9Y6I9) | -0.011 | -0.049 | -0.022 | 0 | 0.19 | -0.148 | -0.035 | -0.005 | -0.155 | 0.091 | 0.053 | -0.016 | -0.008 | 0.013 | 0.023 | -0.002 | -0.049 | 0.014 | 0.317 | 0.032
2 | SPG21 (UniProt Q9NZD8) | -0.042 | -0.167 | -0.046 | 0.014 | 0.043 | -0.007 | 0.021 | 0.019 | -0.062 | 0.072 | -0.108 | -0.157 | -0.003 | 0.057 | 0.016 | 0.044 | -0.044 | 0.057 | -0.014 | 0.026
3 | ST6GAL1 (UniProt P15907) | -0.01 | 0.002 | 0.021 | 0.041 | 0.058 | -0.051 | -0.009 | 0.024 | 0.02 | 0.011 | 0.025 | -0.032 | -0.028 | -0.064 | -0.031 | -0.1 | -0.069 | 0.047 | -0.005 | -0.014
4 | TECR (UniProt Q9NZ01) | 0.04 | -0.059 | 0 | -0.061 | -0.107 | -0.458 (active) | 0.009 | 0.024 | 0.012 | 0.036 | -0.017 | -0.034 | 0.031 | 0.069 | -0.043 | 0.021 | 0.113 | -0.084 | 0.011 | 0.007
5 | SSR4 (UniProt P51571) | 0.003 | 0.032 | -0.033 | 0.049 | -0.034 | -0.03 | 0.032 | -0.028 | -0.015 | 0.09 | -0.004 | 0.012 | 0.064 | 0.039 | -0.046 | -0.014 | 0.081 | -0.035 | 0.03 | -0.052
6 | SUCLG1 (UniProt P53597) | 0.048 | 0.01 | -0.018 | -0.039 | -0.07 | -0.058 | -0.01 | -0.04 | -0.017 | 0.053 | -0.02 | -0.008 | -0.001 | 0.025 | -0.032 | 0.009 | 0 | -0.006 | -0.102 | 0.019
7 | SLC30A7 (UniProt Q8NEW0) | 0.035 | 0.063 | 0.032 | -0.098 | -0.075 | -0.186 | 0.011 | -0.007 | -0.058 | 0.06 | -0.03 | 0.003 | 0.03 | -0.072 | -0.108 | 0.072 | -0.019 | -0.148 | 0.081 | 0.032
8 | TBC1D9B (UniProt Q66K14) | 0.038 | 0.079 | -0.075 | 0.071 | 0.103 | -0.133 | 0.032 | 0.051 | 0.02 | -0.042 | -0.028 | 0.116 | 0.05 | -0.032 | 0.361 (active) | 0.095 | 0.048 | -0.189 | 0.002 | 0.04
9 | TIAL1 isoform 2 (UniProt Q01085) | 0.044 | 0.011 | -0.035 | -0.05 | 0.001 | 0.106 | 0.019 | -0.039 | -0.02 | 0.238 (active) | -0.009 | 0.015 | -0.019 | 0.08 | 0.005 | 0.023 | 0.002 | -0.007 | -0.022 | -0.021
10 | STAM2 (UniProt O75886) | 0.033 | 0.008 | -0.018 | 0.034 | 0.038 | -0.131 | 0.018 | 0.014 | -0.063 | 0.004 | -0.08 | -0.032 | 0.034 | 0.069 | -0.012 | 0.009 | 0.074 | -0.038 | 0.021 | 0.028
11 | STXBP2 isoform 3 (UniProt Q15833) | -0.11 | -0.057 | -0.021 | 0.172 | -0.065 | -0.364 (active) | 0.147 | 0.189 | 0.023 | 0.025 | 0 | -0.042 | 0.036 | -0.017 | 0.128 | 0.155 | 0.032 | 0.063 | 0.125 | 0.068
12 | SRPRA (UniProt P08240) | -0.024 | 0.015 | -0.028 | -0.002 | -0.058 | 0.021 | -0.006 | -0.001 | -0.033 | 0.269 (active) | 0.089 | -0.06 | 0.018 | 0.047 | 0 | 0.038 | 0.069 | 0.001 | 0.018 | 0.04
13 | TAMM41 isoform 3 (UniProt Q96BW9) | 0.075 | 0.022 | -0.061 | -0.04 | -0.172 | -0.214 | 0.043 | 0.015 | 0.013 | 0.169 | -0.021 | -0.013 | 0.049 | 0.056 | -0.084 | -0.006 | 0.04 | -0.062 | 0.036 | 0.046
14 | SMAP (UniProt O00193) | 0.134 | -0.063 | -0.021 | 0.007 | -0.004 | 0.058 | -0.018 | -0.049 | 0.029 | -0.021 | -0.018 | -0.002 | -0.03 | 0.062 | -0.059 | -0.006 | 0.001 | -0.107 | -0.02 | 0.008
15 | SNUPN (UniProt O95149) | 0.037 | -0.039 | -0.089 | -0.026 | -0.045 | -0.034 | 0.037 | 0.07 | -0.002 | -0.184 | -0.078 | 0.052 | 0.013 | 0.026 | -0.037 | -0.024 | -0.065 | 0.013 | -0.017 | 0.024
16 | TFAM (UniProt Q00059) | -0.047 | 0.03 | 0.07 | 0.044 | 0.043 | 0.007 | 0.056 | 0.05 | 0.002 | -0.414 (active) | 0.039 | -0.004 | -0.036 | -0.036 | 0.079 | -0.05 | -0.043 | -0.033 | -0.055 | -0.023
